Data reported in PubChem BioAssay (NCATS).
Records with an inconclusive call do not appear. Where a call stands in place of a potency, no number is given. Activity calls are given as the source filed them. Calls come from the whole dose curve; as a rule, active = well fitted curve in the direction sought with a large enough effect; inconclusive = small, poorly fitted or top-dose-only effect, or another doubt; inactive = no such curve, though single readings can be large; an effect the other way counts as inactive or inconclusive.

What was measured:
[1] = biological target: Aldehyde dehydrogenase, mitochondrial (Homo sapiens) (UniProt P05091); test: qHTS for Inhibitors of the Aldehyde Dehydrogenase Family (ALDH2) Primary screen (AID 2061308); note: nearly all actives have a fitted effect of over 55% in size
[2] = biological target: Retinaldehyde dehydrogenase 3 (Homo sapiens) (UniProt P47895); test: qHTS for Inhibitors of the Aldehyde Dehydrogenase Family (ALDH1A3) Primary screen (AID 2061315)

CCCn1c(-c2ccc(F)cc2)nc2c(NCCCN(CC)CC)nc(C)nc21
Potency [1]: inactive | Potency [2]: inactive

CC(=O)c1ccccc1-c1ncc(C)c(NCc2ccc(-c3cccnc3)cc2)n1
Potency [1]: inactive | Potency [2]: inactive

CO/N=C(/C(=O)N[C@@H]1C(=O)N2C(C(=O)O)=C(Cn3nnc(C)n3)CS[C@H]12)c1csc(N)n1
Potency [1]: inactive | Potency [2]: inactive

Cc1ccc(OCCn2c(CCNC(=O)c3cccc(C)c3)nc3ccccc32)cc1
Potency [1]: inactive | Potency [2]: inactive

O=C(Nc1nc(-c2ccccc2)cs1)c1ccncc1NS(=O)(=O)c1cccc2cccnc12
Potency [1]: inactive | Potency [2]: inactive

CC(C)(C)OC(=O)CC(=O)NNC(=O)c1nc2ccccc2[nH]1
Potency [1]: inactive | Potency [2]: inactive

N#CN1CCC(N[S+](=O)([O-])c2cccc(F)c2)CC1
Potency [1]: inactive | Potency [2]: inactive

Cc1ccc(NS(=O)(=O)c2ccc3c(ccn3C)c2)cc1C
Potency [1]: inactive | Potency [2]: inactive

COc1ccc(C2=Nn3c(nnc3-c3ccc(OC)c(OC)c3)SC2)cc1OC
Potency [1]: inactive | Potency [2]: inactive

CCCc1ccc(-c2csc(NC(=O)c3ccncc3NS(=O)(=O)c3ccc(C)cc3)n2)cc1
Potency [1]: inactive | Potency [2]: inactive

O=C(OCC#CCSc1nnc(-c2c[nH]c3ccccc23)o1)c1ccc(F)cc1
Potency [1]: inactive | Potency [2]: inactive

NC(=O)C1CCN(c2nc(-c3ccc(OCc4ccccc4)cc3)cs2)CC1
Potency [1]: inactive | Potency [2]: inactive

O=C(c1ccccc1)N1CCN(c2nc(-c3cccs3)nc3ccccc23)CC1
Potency [1]: inactive | Potency [2]: inactive

CCN(CC)CCn1c(-c2ccccc2)nc2c(NCCO)nc(C)nc21
Potency [1]: inactive | Potency [2]: inactive

Cc1ccccc1C(=O)NCC(=O)OC(C(=O)Nc1cc(C(F)(F)F)ccc1Cl)c1ccccc1 (stereo unspecified)
Potency [1]: inactive | Potency [2]: inactive

Cc1cc(-c2cnc(N)c3c(-c4ccc5scnc5c4)csc23)n(C)n1
Potency [1]: inactive | Potency [2]: inactive

COc1cccc(-c2nnc3n2N=C(c2ccccc2OC)CS3)c1
Potency [1]: inactive | Potency [2]: inactive

CC(=O)Nc1ccc(NC(=S)NC(=O)c2ccc(C(C)(C)C)cc2)cc1
Potency [1]: inactive | Potency [2]: inactive

C[C@H]1CC[C@@]2(OC1)O[C@H]1CC3[C@@H]4CC[C@@H]5C[C@@H](O[C@@H]6O[C@H](CO)[C@@H](O[C@@H]7O[C@@H](C)[C@H](O)[C@@H](O)[C@H]7O)[C@H](O)[C@H]6O[C@@H]6O[C@H](CO)[C@@H](O)[C@H](O)[C@H]6O)CC[C@]5(C)C4CC[C@]3(C)[C@H]1[C@@H]2C (stereo partly specified)
Potency [1]: inactive | Potency [2]: inactive

Cc1cc(NS(=O)(=O)c2ccc(NC(=O)Cc3ccc(Cl)cc3)cc2)no1
Potency [1]: inactive | Potency [2]: inactive

Cc1cc(C)nc(NC(=S)N2CCN(c3cc(Cl)cc(C(F)(F)F)c3)CC2)c1
Potency [1]: inactive | Potency [2]: inactive

Cc1cc(NC(=O)Nc2nnc(C3CCCCC3)s2)ccc1Cl
Potency [1]: inactive | Potency [2]: inactive

O=C(Cn1nc(C2CCCCC2)ccc1=O)NCCc1ccccc1
Potency [1]: inactive | Potency [2]: inactive

Cc1ccc(NS(=O)(=O)c2cc3c(cc2NCC(C)(C)O)NC(=O)CC3)cc1C
Potency [1]: inactive | Potency [2]: inactive

CC(=O)Nc1sc2c(c1-c1ccccc1)CCNC2
Potency [1]: inactive | Potency [2]: inactive

O=S(=O)(c1cccc(F)c1)N1CCN(S(=O)(=O)c2ccc3c(c2)OCCO3)CC1
Potency [1]: inactive | Potency [2]: inactive

Fc1ccc(-c2ccc(Nc3nc(-c4ccncc4)nc4ccccc34)cc2F)c(Cl)c1
Potency [1]: inactive | Potency [2]: inactive

COc1ccc(OC)c(-c2nnc3n2N=C(c2ccccc2OC)CS3)c1
Potency [1]: inactive | Potency [2]: inactive

COc1ccc(C2Nc3ccccc3C(=O)N2Cc2ccccc2)cc1Oc1ccc(NC(C)=O)cc1 (stereo unspecified)
Potency [1]: inactive | Potency [2]: inactive

COc1cc(OC)cc(-c2csc(N3CCC(C(N)=O)CC3)n2)c1
Potency [1]: inactive | Potency [2]: inactive

Cc1ccnc(NC(=S)NCCNc2cccc(C(F)(F)F)c2)c1
Potency [1]: inactive | Potency [2]: inactive

Cc1ccc(CSc2nnc(-c3cccc4ccccc34)o2)cc1
Potency [1]: inactive | Potency [2]: inactive

CC1CCC2(C1)N=C(Nc1nc3ccccc3o1)NC1=C2C(=O)CCC1 (stereo unspecified)
Potency [1]: inactive | Potency [2]: inactive

Cc1c(P(=S)(c2ccccc2)c2ccccc2)c2ccccc2n1C(=O)NCc1ccccc1
Potency [1]: inactive | Potency [2]: inactive

Cc1nc(CNc2ncnc3ccc(-c4ccoc4)cc23)cs1
Potency [1]: inactive | Potency [2]: inactive

O=c1c2ccccc2nc2sc(Nc3ccc(Br)cc3)nn12
Potency [1]: inactive | Potency [2]: inactive

CNc1nc(-c2cccc3ccccc23)ccc1C#N
Potency [1]: inactive | Potency [2]: inactive

Cc1ccc(OCCn2c(CCNC(=O)c3ccc4cc[nH]c4c3)nc3ccccc32)cc1
Potency [1]: inactive | Potency [2]: inactive
